# According to PubChem BioAssay:
# For some assays here: Results with a measured potency or affinity are listed apart. Active and inactive are the calls of the source. Cut-off read from the data, not from the text of the source, unless noted: active = inhibition above about 80%; inactive = the rest.
# Columns and labels:
# [1] = circadian clock period modulators, cell-based, LOPAC library, luminescence reporter (AID 2774; call rule not given here;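 note: values are relative to mean of DMSO wells on each plate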); settings: circadian reporter cells, at 7 µM, actives lie on both sides
# [2] = polyglutamine-triggered caspase-3 activation inhibitors, cell-based (AID 1583); settings: polyglutamine-induced caspase-3 activation, cell assay; stronger effect = higher value;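 tested at 10 µM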
# [3] = suppressors of polyQ aggregation in yeast, 75Q-TubU reporter (AID 1593); settings: Yeast 75Q polyglutamine aggregation reporter
# [4] = rescue of polyQ-huntingtin neuronal dysfunction in worms, whole organism, C. elegans mechanosensory neurons, N-terminal huntingtin (AID 1599); settings: touch response, stronger effect = higher value
# [5] = tested on: Hepatitis C virus NS3 helicase; test: HCV NS3 helicase inhibitors, primary screen, biochemical, fluorescence polarization, LOPAC1280 library (AID 687035; in the data active = inhibition above about 37%); settings: Purified HCV NS3 helicase, Cy5-dT15 ssDNA binding fluorescence polarization; stronger effect = higher value; concentration not given here
# [6] = Cy5 fluorescence quenching or enhancement artefacts, artefact control for HCV NS3 helicase inhibitor project, biochemical, LOPAC1280 (AID 687037; call rule not given here); settings: Cy5-DNA-NS3h complex fluorescence interference counterscreen
# [7] = modifiers of HSF1 nuclear foci, imaging, Selleck Cancer Library (AID 1347162; in the data active = plate-normalised HSF1 focus index below about 0.46); settings: human cells, at 10 µM; SSMD: measured here: HSF1 foci SSMD mean; cell count: measured here: cell number; plate-normalised HSF1 focus index: stronger effect = lower value
# [8] = LFS_MB_1R medulloblastoma cell growth inhibition, synergistic combos for chromothripsis tumors, cisplatin or BGB combos (AID 1671452); settings: LFS_MB_1R medulloblastoma cells, stronger effect = higher value;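 note: cells exposed for 96 hours before readout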
# [9] = HTB85 osteosarcoma cell growth inhibition, synergistic combos for chromothripsis tumors, BGB or cisplatin IC20 combos (AID 1671453); settings: HTB85 osteosarcoma cells, drug combinations, stronger effect = higher value;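 note: cells exposed for 96 hours before readout; 0% = vehicle DMSO and 100% = high DMSO killing control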
# [10] = CRL2098 osteosarcoma cell growth inhibition, synergistic combos for chromothripsis tumors, BGB or cisplatin IC20 combos (AID 1671454); settings: CRL2098 osteosarcoma cells, drug combinations, stronger effect = higher value;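 note: cells exposed for 96 h before readout; 0% = vehicle DMSO and 100% = killing by high DMSO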
# [11] = HD-MB03 medulloblastoma cell growth inhibition, synergistic combos for chromothripsis tumors, BGB or cisplatin IC20 combos (AID 1671455; in the data active = inhibition above about 83%;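 note: 0% = vehicle DMSO and 100% = high DMSO as cytotoxic control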); settings: HD-MB03 medulloblastoma cells, stronger effect = higher value
# [12] = UWB1.289 ovarian carcinoma cell growth inhibition, synergistic combos for chromothripsis tumors, BGB or cisplatin combos (AID 1671456); settings: UWB1.289 ovarian carcinoma cells, stronger effect = higher value;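 note: cells exposed to compound for four days; 0% = vehicle DMSO and 100% = killing by high DMSO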
# [13] = LFS_MB_2R medulloblastoma cell growth inhibition, synergistic combos for chromothripsis tumors, cisplatin combos (AID 1671457); settings: LFS_MB_2R medulloblastoma cells, stronger effect = higher value;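 note: cells exposed to compound for four days before readout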
# [14] = MDA-MB-436 breast carcinoma cell growth inhibition, synergistic combos for chromothripsis tumors, BGB or cisplatin combos (AID 1671458; call rule not given here;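 note: cells exposed for 96 hours; 0% = vehicle DMSO and 100% = killing by high DMSO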); settings: MDA-MB-436 breast carcinoma growth inhibition, drug combinations, stronger effect = higher value
# [15] = UWB1.289_BRCA1 ovarian cancer growth, cell-based, BGB or cisplatin combinations (AID 1671459); settings: UWB1.289 BRCA1 ovarian carcinoma, drug combinations, stronger effect = higher value
# [16] = human astrocyte viability loss, single and combined drugs, cytotoxicity control for chromothriptic childhood tumor combination screen, cell-based, BGB or cisplatin IC20 combos (AID 1671460); settings: Human astrocytes, drug combinations, stronger effect = higher value;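 note: cells exposed to compounds for 96 hours before viability readout; 0% = vehicle and 100% = killing control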
# [17] = growth inhibition of BT084 medulloblastoma cells, cell-based, ICGC_MB145, cisplatin and BGB IC40 combos (AID 1671461); settings: drug combinations, stronger effect = higher value;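 note: cells exposed to drugs for 96 hours; 0% = vehicle DMSO and 100% = high DMSO full killing control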
# [18] = growth inhibition of RCMB18 medulloblastoma cells, cell-based, cisplatin and BGB IC40 combos (AID 1671462); settings: stronger effect = higher value;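 note: cells exposed to compound for four days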
# [19] = growth inhibition of CRL1545 osteosarcoma cells, cell-based, cisplatin and BGB IC20 combos (AID 1671464); settings: stronger effect = higher value;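 note: cells exposed to compound for 96 hours before readout; 0% = vehicle DMSO and 100% = high DMSO killing control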
# [20] = differential killing of epithelial or mesenchymal cells, primary screen, imaging, PC-3E GFP, TEM4-18 mCherry, co-culture (AID 1345086;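 active = compounds killing one labelled cell type while sparing the other, by normalised counts and ratio limits, not self-fluorescent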;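 for all read-outs here: cells exposed to compound for 72 h before imaging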;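 for red/green cell ratio (normalised): normalised mesenchymal count divided by normalised epithelial count so high means epithelial killing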); settings: imaging cell counts, at 1 µM; for red/green cell ratio (normalised): actives lie on both sides, counts scaled to control wells, 1 = unselective
# [21] = measured here: combination with BGB IC40, at 0.05 µM
# [22] = measured here: combination with cisplatin, at 0.5 µM
# [23] = measured here: combination with cisplatin, at 5 µM
# [24] = measured here: with BGB IC20, at 0.5 µM
# [25] = measured here: with BGB IC20, at 5 µM
# [26] = measured here: with cisplatin IC20, at 0.5 µM
# [27] = measured here: with cisplatin IC20, at 5 µM
# [28] = measured here: combination with BGB at IC20, at 0.5 µM
# [29] = measured here: combination with cisplatin at IC20, at 0.5 µM
# [30] = measured here: combo with BGB at IC20, at 0.5 µM
# [31] = measured here: combo with cisplatin at IC20, at 0.5 µM
# [32] = measured here: inhibition with BGB combination, at 0.05 µM
# [33] = measured here: inhibition with cisplatin combination, at 0.05 µM
# [34] = measured here: BGB combination, at 0.5 µM
# [35] = measured here: BGB combination, at 5 µM
# [36] = measured here: cisplatin combination, at 0.5 µM
# [37] = measured here: cisplatin combination, at 5 µM
# [38] = BGB combination, concentration series, at 5 µM
# [39] = cisplatin combination, concentration series, at 5 µM
# [40] = measured here: combo with BGB IC20, at 0.5 µM
# [41] = measured here: combo with cisplatin IC20, at 0.5 µM
# [42] = cisplatin combination, at 0.5 µM
# [43] = measured here: BGB IC40 combination 0.05 uM, at 0.05 µM
# [44] = measured here: BGB IC40 combination, at 0.05 µM
# [45] = measured here: with BGB IC20 combination, at 0.5 µM
# [46] = measured here: with cisplatin IC20 combination, at 0.5 µM
# [47] = measured here: epithelial PC-3E GFP cell survival
# [48] = measured here: mesenchymal TEM4-18 mCherry cell survival
smiles,measurement,setting,value
O=c1[nH]c2ccccc2n1CCCN1CCN(C(c2ccccc2)c2ccccc2)CC1,period change,[1],0.15 h (inactive)
CC(C)NC[C@@H](O)COc1ccc(CC(N)=O)cc1,period change,[1],0.075 h (inactive)
CCOc1ccccc1OCC1CNCCO1 (configuration not stated),inhibition,[2],-5.29%
same,score,[3],1.39
same,rescue above control,[4],-3.95
Clc1cc(Cl)c(OCC#CI)cc1Cl,inhibition,[2],55.6%
same,score,[3],-0.06
same,rescue above control,[4],11
O=C1NCN(c2ccccc2)C12CCN(CCCC(c1ccc(F)cc1)c1ccc(F)cc1)CC2,period change,[1],-0.085 h (inactive)
same,inhibition,[5],0% (inactive)
same,fluorescence ratio (interference),[6],1 (inactive)
CN1CC[C@H](c2c(O)cc(O)c3c(=O)cc(-c4ccccc4Cl)oc23)[C@H](O)C1,SSMD,[7],1.33
same,cell count,[7],6730
same,plate-normalised HSF1 focus index,[7],1.07 (inactive)
CN1C[C@@H]2C[C@H]1CN2c1cc2c(cc1F)c(=O)c(C(=O)O)cn2C1CC1,inhibition,[8]; at 0.5 µM,-32.5% (inactive)
same,inhibition,[8]; [21],-27.6%
same,inhibition,[8]; [22],-60%
same,inhibition,[8]; [23],-44.9%
same,inhibition,[9]; at 0.5 µM,-40.1% (inactive)
same,inhibition,[9]; [24],-66.1%
same,inhibition,[9]; [25],-64.1%
same,inhibition,[9]; [26],-24.8%
same,inhibition,[9]; [27],-32.6%
same,inhibition,"[9]; single agent, at 5 µM",-25%
same,inhibition,[10]; at 0.5 µM,-70.8% (inactive)
same,inhibition,[10]; [28],-121%
same,inhibition,[10]; [29],-50%
same,inhibition,[11]; at 0.5 µM,-14.8% (inactive)
same,inhibition,[11]; [30],-11.6%
same,inhibition,[11]; [31],-20.6%
same,inhibition,[12]; at 0.5 µM,-14.3% (inactive)
same,inhibition,[12]; [32],-14.8%
same,inhibition,[12]; [33],-20.1%
same,inhibition,[13]; at 0.5 µM,-7.92% (inactive)
same,inhibition,[13]; [22],-3.36%
same,inhibition,[13]; [23],-96.9%
same,inhibition,[14]; at 0.5 µM,-9.69% (inactive)
same,inhibition,[14]; [34],1.19%
same,inhibition,[14]; [35],-5.03%
same,inhibition,[14]; [36],-28.1%
same,inhibition,[14]; [37],-7.33%
same,inhibition,[15]; [38],-23.3%
same,inhibition,[15]; at 0.5 µM,-16% (inactive)
same,inhibition,[15]; [39],2.38%
same,inhibition,[16]; at 0.5 µM,-25.7% (inactive)
same,inhibition,[16]; [40],-14.8%
same,inhibition,[16]; [41],-51.5%
same,inhibition,[17]; at 0.5 µM,-14.9% (inactive)
same,inhibition,[17]; [42],-11.4%
same,inhibition,"[17]; cisplatin combination, at 5 µM",-13.9%
same,inhibition,[17]; [43],0.828%
same,inhibition,"[17]; single agent, at 5 µM",-12.4%
same,inhibition,[18]; at 0.5 µM,-27.5% (inactive)
same,inhibition,"[18]; cisplatin combo, at 5 µM",-18.3%
same,inhibition,[18]; [44],-12.7%
same,inhibition,[18]; [22],-81.8%
same,inhibition,"[18]; single agent, at 5 µM",-17.7%
same,inhibition,[19]; at 0.5 µM,-62.9% (inactive)
same,inhibition,[19]; [45],-46.3%
same,inhibition,[19]; [46],-75.1%
same,inhibition,"[19]; single agent, at 0.05 µM",-30.1%
same,inhibition,"[19]; single agent, at 5 µM",-48.9%
CCN(CC)C(=O)c1cccnc1,red/green cell ratio (normalised),[20],1.14 (inactive)
same,normalised cell number,[20]; [47],0.99
same,normalised cell number,[20]; [48],1.13
CN(C)CCCO[C@@H]1[C@H]2OC(C)(C)O[C@H]2O[C@@H]1C(O)CO (some centres not stated),period change,[1],-0.08 h (inactive)
same,inhibition,[5],-4% (inactive)
same,fluorescence ratio (interference),[6],1 (inactive)
Cc1ccc2nc(N)[nH]c(=O)c2c1Sc1ccncc1,inhibition,[8]; at 0.5 µM,-7.14% (inactive)
same,inhibition,[8]; [21],-4.51%
same,inhibition,[8]; [22],-35.9%
same,inhibition,[8]; [23],0.93%
same,inhibition,[9]; at 0.5 µM,-33.1% (inactive)
same,inhibition,[9]; [24],-36.1%
same,inhibition,[9]; [25],7.13%
same,inhibition,[9]; [26],-25.9%
same,inhibition,[9]; [27],0.276%
same,inhibition,"[9]; single agent, at 5 µM",0.242%
same,inhibition,[10]; at 0.5 µM,-63.7% (inactive)
same,inhibition,[10]; [28],-72.3%
same,inhibition,[10]; [29],-84.4%
same,inhibition,[11]; at 0.5 µM,-15.4% (inactive)
same,inhibition,[11]; [30],-11.9%
same,inhibition,[11]; [31],-25.1%
same,inhibition,[12]; at 0.5 µM,-17.5% (inactive)
same,inhibition,[12]; [32],4.97%
same,inhibition,[12]; [33],-23%
same,inhibition,[13]; at 0.5 µM,-12.4% (inactive)
same,inhibition,[13]; [22],-25.9%
same,inhibition,[13]; [23],-11.5%
same,inhibition,[14]; at 0.5 µM,-7.12% (inactive)
same,inhibition,[14]; [34],-5.47%
same,inhibition,[14]; [35],11%
same,inhibition,[14]; [36],-13.7%
same,inhibition,[14]; [37],37.3%
same,inhibition,[15]; [38],-8.1%
same,inhibition,[15]; at 0.5 µM,-23.6% (inactive)
same,inhibition,[15]; [39],-9.76%
same,inhibition,[16]; at 0.5 µM,-6.91% (inactive)
same,inhibition,[16]; [40],-8.77%
same,inhibition,[16]; [41],-12.3%
same,inhibition,[17]; at 0.5 µM,3.52% (inactive)
same,inhibition,[17]; [42],-1.35%
same,inhibition,"[17]; cisplatin combination, at 5 µM",-137%
same,inhibition,[17]; [43],-7.71%
same,inhibition,"[17]; single agent, at 5 µM",6.61%
same,inhibition,[18]; at 0.5 µM,-22.7% (inactive)
same,inhibition,"[18]; cisplatin combo, at 5 µM",-4.62%
same,inhibition,[18]; [44],-25.2%
same,inhibition,[18]; [22],-45.9%
same,inhibition,"[18]; single agent, at 5 µM",12.6%
same,inhibition,[19]; at 0.5 µM,-26.5% (inactive)
same,inhibition,[19]; [45],-34.6%
same,inhibition,[19]; [46],-24.4%
same,inhibition,"[19]; single agent, at 0.05 µM",-59.1%
same,inhibition,"[19]; single agent, at 5 µM",-14.1%
CCCn1cnc2c1c(=O)n(CCCCC(C)=O)c(=O)n2C,period change,[1],0.185 h (inactive)
same,inhibition,[5],1% (inactive)
same,fluorescence ratio (interference),[6],1 (inactive)
same,red/green cell ratio (normalised),[20],0.84 (inactive)
same,normalised cell number,[20]; [47],1.14
same,normalised cell number,[20]; [48],0.96
